Measurements published in PubChem BioAssay (Tox21).
Records with an inconclusive call do not appear. Calls of active or inactive are those of the source. Calls follow the shape of the dose curve; as a rule, active = well fitted cell-killing curve with a large enough effect in the repeat runs; inconclusive = weak or mixed curves; inactive = no such curve, though single readings can be large or run the other way.

Assay: qHTS assay for identifying genotoxic compounds that show differential cytotoxicity against isogenic chicken DT40 cell lines with known DNA damage response pathways - Rad54/Ku70 mutant cell line (AID 743015); also: nearly all actives have a fitted effect of over 60% in size; also: potency is read from the fitted curve at half-maximal effect
Details: DT40 Rad54/Ku70 mutant viability, CellTiter-Glo, 40 h; series mostly up to 66.8 µM; activity change, negative = cytotoxicity: at the top concentration
% is scaled to controls: 0 for no effect and ±100 for the full control effect.

| SMILES | Potency | activity change, negative = cytotoxicity |
| --- | --- | --- |
| COC(=O)[C@H]1[C@H]2C[C@@H]3c4[nH]c5cc(OC)ccc5c4CCN3C[C@H]2C[C@@H](OC(=O)COc2ccc(OC)cc2)[C@@H]1OC | 18.8 µM (active) |  |
| Nc1ccc2cc(S(=O)(=O)O)ccc2c1 |  | 2.01% (inactive) |
| C=CCSCC1Nc2cc(Cl)c(S(N)(=O)=O)cc2S(=O)(=O)N1 (stereo not drawn) |  | 6.89% (inactive) |
| O=C1C(CCS(=O)c2ccccc2)C(=O)N(c2ccccc2)N1c1ccccc1 (stereo not drawn) |  | 3.87% [at 30.7 µM] (inactive) |
| CCN(CC)C(=O)c1ccc(O)c(OC)c1 | inactive |  |
| NCCNC(=O)c1ccc(Cl)cn1 |  | 4.33% (inactive) |
| Cc1cc(C)cc(OCC2CNC(=O)O2)c1 (stereo not drawn) |  | 3.97% (inactive) |
| C1COCCO1 |  | 10% [at 95.1 µM] (inactive) |
| C[C@H]1O[C@@H](n2cc(F)c(=O)[nH]c2=O)[C@H](O)[C@@H]1O | 23.7 µM (active) |  |
| C#CC(C)(O)CC(C)C (stereo not drawn) |  | 0.882% (inactive) |
| CC(=O)NC(Cc1ccccc1)C(=O)O (stereo not drawn) |  | -0.858% (inactive) |
| CCCCCCCCCCCCCCC |  | 11.5% (inactive) |
| CC(C)(C)N(CCO)CCO |  | 2.66% [at 95.1 µM] (inactive) |
| N#CCN(CC#N)CCN(CC#N)CC#N |  | 13.9% (inactive) |
| NC(=O)Nc1nc2ccccc2[nH]1 |  | -4.32% (inactive) |
| CCCCOCC(C)OCC(C)O (stereo not drawn) |  | 7.2% [at 95.1 µM] (inactive) |
| CSc1ccc(C=O)cc1 |  | 2.21% (inactive) |
| OC[C@H]1O[C@@H]2O[C@H]3[C@H](O)[C@@H](O)[C@@H](O[C@H]4[C@H](O)[C@@H](O)[C@@H](O[C@H]5[C@H](O)[C@@H](O)[C@@H](O[C@H]6[C@H](O)[C@@H](O)[C@@H](O[C@H]7[C@H](O)[C@@H](O)[C@@H](O[C@H]8[C@H](O)[C@@H](O)[C@@H](O[C@H]9[C@H](O)[C@@H](O)[C@@H](O[C@H]1[C@H](O)[C@H]2O)O[C@@H]9CO)O[C@@H]8CO)O[C@@H]7CO)O[C@@H]6CO)O[C@@H]5CO)O[C@@H]4CO)O[C@@H]3CO |  | -2.08% [at 30.7 µM] (inactive) |
| COC[C@H](c1ccc(C(F)(F)F)cc1)N1CCN(C2(C)CCN(C(=O)c3c(C)ncnc3C)CC2)C[C@H]1C |  | -7.73% (inactive) |
| Fc1ccccc1-c1ccccc1 |  | 7.65% [at 95.1 µM] (inactive) |
| NC(=O)c1c(Cl)cccc1Cl |  | -11.2% (inactive) |

Assay: qHTS assay to identify small molecule antagonists of the androgen receptor (AR) signaling pathway - cell viability counter screen (AID 743033; also: nearly all actives have a fitted effect of over 45% in size)
Details: AR-bla HEK293 viability, CellTiter-Glo luminescence, 16 h; series mostly up to 58.5 µM; activity change, negative = cytotoxicity: at the top concentration

| SMILES | activity change, negative = cytotoxicity | outcome |
| --- | --- | --- |
| Nc1ccc2cc(S(=O)(=O)O)ccc2c1 | 0.347% (inactive) |  |
| C=CCSCC1Nc2cc(Cl)c(S(N)(=O)=O)cc2S(=O)(=O)N1 (stereo not drawn) | 1.91% (inactive) |  |
| O=C1C(CCS(=O)c2ccccc2)C(=O)N(c2ccccc2)N1c1ccccc1 (stereo not drawn) | -30.3% [at 27 µM] (inactive) |  |
| CC(C)=CC(=O)O | -7.99% (inactive) |  |
| CCN(CC)C(=O)c1ccc(O)c(OC)c1 |  | inactive |
| NCCNC(=O)c1ccc(Cl)cn1 | 8.59% (inactive) |  |
| Cc1cc(C)cc(OCC2CNC(=O)O2)c1 (stereo not drawn) | -15.4% (inactive) |  |
| C1COCCO1 | -8.63% [at 78.9 µM] (inactive) |  |
| O=C1OC(=O)c2cc([N+](=O)[O-])ccc21 | 0.564% (inactive) |  |
| C=C(C)C1CC=C(C)C(O)C1 (stereo not drawn) | 2.96% [at 78.9 µM] (inactive) |  |
| C#CC(C)(O)CC(C)C (stereo not drawn) | -0.326% (inactive) |  |
| CC(=O)NC(Cc1ccccc1)C(=O)O (stereo not drawn) | -24.7% (inactive) |  |
| CN(C)N=Nc1ccccc1 | 9.6% (inactive) |  |
| NCCN1CCNC1=O | -9.32% (inactive) |  |
| CCCOCC(C)OCC(C)O (stereo not drawn) | -0.269% [at 78.9 µM] (inactive) |  |
| CCCCCCCCCCCCCCC | 0.429% (inactive) |  |

| SMILES | activity change, negative = cytotoxicity | outcome |
| --- | --- | --- |
| CC(C)(C)N(CCO)CCO | -7.47% [at 78.9 µM] (inactive) |  |
| N#CCN(CC#N)CCN(CC#N)CC#N | -2.65% (inactive) |  |
| NC(=O)Nc1nc2ccccc2[nH]1 | 1.79% (inactive) |  |
| CCCCOCC(C)OCC(C)O (stereo not drawn) | -3.95% [at 78.9 µM] (inactive) |  |
| CSc1ccc(C=O)cc1 | -0.407% (inactive) |  |
| CCCOc1ccccc1-c1nc2n[nH]nc2c(=O)[nH]1 | -3.1% (inactive) |  |
| OC[C@H]1O[C@@H]2O[C@H]3[C@H](O)[C@@H](O)[C@@H](O[C@H]4[C@H](O)[C@@H](O)[C@@H](O[C@H]5[C@H](O)[C@@H](O)[C@@H](O[C@H]6[C@H](O)[C@@H](O)[C@@H](O[C@H]7[C@H](O)[C@@H](O)[C@@H](O[C@H]8[C@H](O)[C@@H](O)[C@@H](O[C@H]9[C@H](O)[C@@H](O)[C@@H](O[C@H]1[C@H](O)[C@H]2O)O[C@@H]9CO)O[C@@H]8CO)O[C@@H]7CO)O[C@@H]6CO)O[C@@H]5CO)O[C@@H]4CO)O[C@@H]3CO | -1.16% [at 27 µM] (inactive) |  |
| CC(C)(C)C(=O)/C=C/c1ccc(Cl)cc1 | 3.4% (inactive) |  |
| CCN1CCN(c2cc3c(cc2F)c(=O)c(C(=O)O)cn3C2CC2)CC1 | -27.1% (inactive) |  |
| Cc1ccccc1C(=O)O | 0.557% (inactive) |  |
| COC[C@H](c1ccc(C(F)(F)F)cc1)N1CCN(C2(C)CCN(C(=O)c3c(C)ncnc3C)CC2)C[C@H]1C | -13% (inactive) |  |
| Fc1ccccc1-c1ccccc1 | -0.214% [at 78.9 µM] (inactive) |  |
| NC(=O)c1c(Cl)cccc1Cl | 6.6% (inactive) |  |
| CC1=CC(C)C(C=O)C(C)C1 (stereo not drawn) | 0.129% (inactive) |  |
| C(=C(c1ccccc1)c1ccccc1)c1ccccc1 | 1.55% (inactive) |  |
| CC/C=C\CCCCO | 9.49% (inactive) |  |
